This is an account of results in PubChem BioAssay.

The subject of experiment [1] is XIP peptide (Xip251-270) binding. Description: small-molecule binders of XIP peptide, primary screen, biochemical, small-molecule microarray, fluorescence 635/667 nm, 0.1 µg/mL protein (AID 1182). The note with it: fluorescent protein binding, 635 nm, higher = more signal, called active from +8 up or from −8 down.
In a further experiment the test system is XIP peptide (Xip251-270). Description: small-molecule binders of XIP peptide, primary screen, biochemical, small-molecule microarray, fluorescence 635/667 nm, 0.5 µg/mL protein (AID 1183). To be noted: small-molecule microarray binding, fluorescence 635 nm; higher = more signal.
A short description of experiment [2]: Plasmodium falciparum growth inhibition, primary screen, strain 3D7, DAPI fluorescence, 100 nL (AID 1184).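 Also: parasites grown inside human red blood cells in medium with human serum.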 To be noted: P. falciparum 3D7 growth, 3 d, higher = more signal.
For experiment [3], the target named is Homeobox protein Hox-A13 (Mus musculus) (UniProt Q62424). Briefly: inhibitors of HoxA13-DNA binding, primary screen, biochemical, fluorescence polarization, labeled oligonucleotide (AID 1185). The note with it: 15 min, higher = more signal, called active from +8 up or from −8 down.
Experiment [4] is described as follows: inhibitors of hydroxyurea-induced Chk1 phosphorylation, primary screen, imaging, HeLa, phospho-Chk1 antibody, percent positive cells (AID 1186). To be noted: hydroxyurea-induced phospho-Chk1 immunofluorescence imaging, higher = more signal.
The nature of experiment [5]: inhibitors of hydroxyurea-induced Chk1 phosphorylation, primary screen, imaging, HeLa, phospho-Chk1 nuclear intensity (AID 1187). The note with it: hydroxyurea-induced phospho-Chk1 immunofluorescence imaging, higher = more signal.

Calls of active or inactive are those of the source. Unless noted, no rule for the calls is given here.

Homeobox protein Hox-A13 (Mus musculus), sequence (Q62424 whole entry, looked up): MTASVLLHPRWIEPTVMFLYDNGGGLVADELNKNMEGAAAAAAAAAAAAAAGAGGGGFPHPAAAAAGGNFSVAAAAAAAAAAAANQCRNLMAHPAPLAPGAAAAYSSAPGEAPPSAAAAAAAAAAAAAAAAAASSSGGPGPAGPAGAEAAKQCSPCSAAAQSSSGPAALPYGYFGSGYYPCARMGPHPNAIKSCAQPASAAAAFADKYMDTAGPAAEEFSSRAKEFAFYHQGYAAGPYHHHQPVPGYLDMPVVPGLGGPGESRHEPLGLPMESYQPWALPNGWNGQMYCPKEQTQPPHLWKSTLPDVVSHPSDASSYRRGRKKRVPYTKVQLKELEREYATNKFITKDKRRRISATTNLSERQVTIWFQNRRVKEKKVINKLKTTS

In the case of `CCOC(=O)N1C(c2ccc(OCCCO)cc2)=NC(C(=O)OC)N1C(=O)OCC` (stereo not drawn), the composite z-score is 1.43 (inactive) in experiment [1] and 0.735 with XIP peptide (Xip251-270). The z-score in experiment [2] was -1.28; in experiment [3], -4.45 (inactive); in experiment [4] it was -0.231 (inactive); in experiment [5], -0.116 (inactive).
For the compound `O=C1C[C@@](C(=O)O)(c2ccc([N+](=O)[O-])cc2)[C@@H](c2ccc(CO)cc2I)N1CC12CC3CC(CC(C3)C1)C2`, the composite z-score in experiment [1] was 0.862 (inactive); in the experiment on XIP peptide (Xip251-270) it was 0.771. Also, the z-score in experiment [2] is -1.92; in experiment [3], -5.13 (inactive); in experiment [4], 0.288 (inactive); in experiment [5], 0.285 (inactive).
For the compound `CCOC(=O)C=Cc1cccc(OC)c1O`, the composite z-score in experiment [1] was 0.0682 (inactive); with XIP peptide (Xip251-270), 0.36. Also, the z-score in experiment [2] was -1.24; in experiment [3] it was -0.697 (inactive); in experiment [4] it was -1.68 (inactive); in experiment [5], -1.49 (inactive).
For `C=CCC(OC(C)=O)[C@@H]1[C@@H](N(Cc2cc3ccccc3o2)C(=O)c2ccc(C)cc2)c2cc(OCCCO)ccc2N1C(=O)c1ccc(-c2ccccc2)cc1` (stereo partly drawn), the composite z-score is -0.28 (inactive) in experiment [1] and -0.294 in the experiment on XIP peptide (Xip251-270). The z-score in experiment [2] is -2.58; in experiment [3], -0.468 (inactive); in experiment [4] it was -1.19 (inactive); in experiment [5] it was -1.05 (inactive).
Consider `CN1C(=O)C2C=CC(C(O)c3ccc(Br)cc3)N(Nc3ccccc3)C2C1=O` (stereo not drawn), for which the figures for the composite z-score (in experiment [1]; in the experiment with XIP peptide (Xip251-270)) were -0.115 (inactive) and 0.0244, respectively. Further, the z-score in experiment [2] is 0.672; in experiment [3], -1.23 (inactive); in experiment [4], 0.247 (inactive); in experiment [5], -0.122 (inactive).
For the compound `O=C1C2C=CC(C(O)c3ccc(-c4ccccc4)s3)N(Nc3ccccc3F)C2C(=O)N1c1ccccc1` (stereo not drawn), the composite z-score in experiment [1] was 0.251 (inactive); with XIP peptide (Xip251-270), 0.734. Besides, the z-score is -0.531 in experiment [2], 0.151 (inactive) in experiment [3], 0.184 (inactive) in experiment [4] and 0.414 (inactive) in experiment [5].
Regarding `O=[N+]([O-])c1ccc(C[n+]2ccc(CCCO)cc2)o1`, the composite z-score was 0.46 (inactive) in experiment [1] and 0.968 with XIP peptide (Xip251-270). The z-score is -1.28 in experiment [2], -2.88 (inactive) in experiment [3], -0.0644 (inactive) in experiment [4] and 0.492 (inactive) in experiment [5].
For the compound `CN(C)CCCN1C(=O)[C@@]2(c3ccc([N+](=O)[O-])cc3)CC(=O)N(C3CCCCC3)[C@@H]2c2ccc(CO)cc21`, the figures for the composite z-score (in experiment [1]; in the experiment with XIP peptide (Xip251-270)) were -0.157 (inactive) and -0.0092, respectively. In addition, the z-score in experiment [2] is 0.615; in experiment [3], -0.595 (inactive); in experiment [4], -0.659 (inactive); in experiment [5] it was -0.648 (inactive).
Turning to `C=CCN1Cc2ccccc2C[C@]2(N=C(c3ccc(OCCCO)cc3)O[C@@H]2c2ccccc2)C1=O`, the composite z-score in experiment [1] was 1.27 (inactive); in the experiment on XIP peptide (Xip251-270), 0.824. Also, the z-score in experiment [2] was -2.31; in experiment [3] it was -3.62 (inactive); in experiment [4], -0.802 (inactive); in experiment [5] it was -0.978 (inactive).
On to `Cc1ccc(S[C@]2(C(=O)NCCCN(C)C)CC(=O)N(C(C)C)[C@@H]2c2ccc(CO)cc2I)cc1`, for which the figures for the composite z-score (in experiment [1]; with XIP peptide (Xip251-270)) were 0.352 (inactive) and 0.412, respectively. The z-score in experiment [2] was -0.621; in experiment [3], -2.81 (inactive); in experiment [4], 0.535 (inactive); in experiment [5] it was 0.775 (inactive).
As to `COC(=O)c1c2oc(c1C(=O)OC)C(=O)N[C@H](Cc1ccccc1)Cn1nncc1C1(CCCCC1)NC(=O)N[C@H](CO)CC2`, the results for the composite z-score (in experiment [1]; with XIP peptide (Xip251-270)) were 0.152 (inactive) and -0.0356, respectively. The z-score in experiment [2] was 1.06; in experiment [3], -2.22 (inactive); in experiment [4] it was -0.971 (inactive); in experiment [5] it was -0.939 (inactive).
In the case of `NC(=O)NCC#Cc1ccc2c(c1)[C@]1(C(=O)N2)[C@H](c2ccc(O)cc2)N2[C@H](c3ccccc3)[C@H](c3ccccc3)OC(=O)[C@H]2[C@@H]1C(=O)N1CCN(c2ncccn2)CC1`, the composite z-score was 0.17 (inactive) in experiment [1] and 0.466 in the experiment on XIP peptide (Xip251-270). Besides, the z-score in experiment [2] is -0.136; in experiment [3], -1.61 (inactive); in experiment [4] it was 0.477 (inactive); in experiment [5], 1.04 (inactive).
`COCCOC(=O)N1C(=O)[C@@]2(c3cc(C#CC4(O)CCCCCC4)ccc31)[C@H](c1ccc(O)cc1)N1[C@H](c3ccccc3)[C@H](c3ccccc3)OC(=O)[C@H]1[C@@H]2C(=O)N1CCc2cc(OC)c(OC)cc2C1`: the results for the composite z-score (in experiment [1]; in the experiment on XIP peptide (Xip251-270)) were -0.455 (inactive) and 0.839, respectively. The z-score in experiment [2] is 0.0635; in experiment [3], -0.954 (inactive); in experiment [4], -0.404 (inactive); in experiment [5] it was -0.466 (inactive).
As for `COC(=O)[C@@]1(Cc2ccc(F)cc2)[C@H]2c3cc(C(=O)N(C)C)n(CCCNc4ccc(C(F)(F)F)cc4Cl)c3C[C@H]2CN1C(=O)c1ccccc1`, the composite z-score was 0.915 (inactive) in experiment [1] and 0.557 with XIP peptide (Xip251-270). The z-score in experiment [2] is -1.39; in experiment [3] it was -0.925 (inactive); in experiment [4] it was 0.456 (inactive); in experiment [5], -0.225 (inactive).
Consider `C=CC[C@]1(C(=O)O)N=C(c2ccc(OCCCO)cc2)O[C@H]1c1ccccc1CN=[N+]=[N-]`, for which the values for the composite z-score (in experiment [1]; in the experiment on XIP peptide (Xip251-270)) were 1 (inactive) and -0.76, respectively. The z-score in experiment [2] is 0.797; in experiment [3] it was -5.35 (inactive); in experiment [4], 0.341 (inactive); in experiment [5] it was -0.0268 (inactive).
Turning to `C=CCC(OC(C)=O)[C@@H]1[C@@H](N(Cc2ccc(-c3cccc(C(F)(F)F)c3)o2)C(=O)c2ccc(C)cc2)c2cc(OCCCO)ccc2N1C(=O)c1ccc2ccccc2n1` (stereo partly drawn), the results for the composite z-score (in experiment [1]; with XIP peptide (Xip251-270)) were -0.0348 (inactive) and -0.789, respectively. Further, the z-score in experiment [2] is -0.537; in experiment [3] it was -0.918 (inactive); in experiment [4] it was -0.51 (inactive); in experiment [5], -0.703 (inactive).
On to `O=c1cccc(-c2ccccc2)o1`, for which the composite z-score was -0.724 (inactive) in experiment [1] and 0.765 with XIP peptide (Xip251-270). Besides, the z-score in experiment [2] was 0.495; in experiment [3], -1.85 (inactive); in experiment [4], 0.403 (inactive); in experiment [5] it was 0.0838 (inactive).
Consider `COc1ccc(C#Cc2ccc3c(c2)[C@]2(C(=O)N3)[C@H](C(=O)N3CCc4cc(OC)c(OC)cc4C3)[C@H]3C(=O)O[C@H](c4ccccc4)[C@H](c4ccccc4)N3[C@@H]2c2ccc(OCCO)cc2)cc1`, for which the composite z-score was 0.53 (inactive) in experiment [1] and 0.598 in the experiment on XIP peptide (Xip251-270). The z-score in experiment [2] is -1.36; in experiment [3], -2.71 (inactive); in experiment [4], -0.122 (inactive); in experiment [5], 2.93 (inactive).
